Laboratory results taken from paper PMC5540273 (PLoS ONE, 2017).

What was measured:
Conditions in all cases: concentration: 1 μM, replicates: in singlicate; n = 1
HASPIN = system: T1, HASPIN
T1 construct: gene GSG2

HCK = system: HCK
HIPK1 = system: HIPK1
HIPK2 = system: HIPK2
HIPK3 = system: HIPK3
HIPK4 = system: HIPK4
HPK1 = system: HPK1
HUNK = system: HUNK
ICK = system: ICK
IGF1R = system: IGF1R
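Note: KINOMEscan kinase panel screen.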

Row | Structure (SMILES) | %Inh (HASPIN) [%] | %Inh (HCK) [%] | %Inh (HIPK1) [%] | %Inh (HIPK2) [%] | %Inh (HIPK3) [%] | %Inh (HIPK4) [%] | %Inh (HPK1) [%] | %Inh (HUNK) [%] | %Inh (ICK) [%] | %Inh (IGF1R) [%]
1 | Fc1cc(Cl)ccc1Nc1ccnc2cc(-c3ccc(CN4CCSCC4)o3)ccc12 [GW560106] | 28 | 95.3 | 3 | 0 | 0 | 0 | 20 | 71 | 0 | 25
2 | Cc1ccc(Nc2ccnc(Nc3ccc(C)c(F)c3)n2)cc1O.Cl [GW582868] | 10 | 29 | 0 | 0 | 0 | 4 | 30 | 0 | 2 | 0
3 | CCNC(=O)/C=C/c1n[nH]c2cc(Sc3ccccc3C(=O)NC)ccc12 | 14 | 7 | 23 | 2 | 22 | 0 | 8 | 0 | 0 | 10
4 | O=C1NC(=O)C(c2ccccc2Cl)=C1Nc1cccc(Cl)c1 [SB-342409] | 0 | 0 | 0 | 0 | 2 | 3 | 49 | 0 | 45 | 20
5 | COc1ccc(C)c(Nc2ccnc(Nc3ccc(-c4cnc[nH]4)cc3)n2)c1.Cl [GW784041] | 0 | 63 | 48 | 0 | 0 | 30 | 0 | 0 | 0 | 12
6 | COc1ccc(NC(=O)c2ccoc2)cc1-c1ccc(C(=O)NCC2CC2)cc1 [GW810437] | 23 | 26 | 5 | 18 | 7 | 6 | 0 | 31 | 13 | 0
7 | CS(=O)(=O)c1cccc(CNc2nc(Nc3ccc4c(c3)CCC(=O)N4)ncc2C(F)(F)F)c1 | 0 | 0 | 31 | 3 | 0 | 22 | 41 | 0 | 0 | 5
8 | CSc1ccc(NC2=C(c3ccc(Cl)cc3)C(=O)NC2=O)cc1 [SB-317658] | 0 | 32 | 2 | 3 | 7 | 6 | 9 | 4 | 19 | 3
9 | COC(=O)Nc1nc2ccc(Oc3ccc(CC(=O)Nc4cc(C(F)(F)F)ccc4F)cc3)cc2[nH]1 [GW680903] | 0 | 0 | 0 | 0 | 0 | 0 | 60 | 15 | 0 | 0
10 | Cl.N#CCc1ccc(Nc2nccc(Nc3ccc(Oc4ccccc4)cc3)n2)cc1 [GW639905] | 0 | 94.7 | 0 | 0 | 14 | 0 | 36 | 0 | 0 | 0
11 | O=C(Nc1n[nH]c2nc(-c3ccccc3O)ccc12)C1CC1 [SB-711880] | 0 | 0 | 27 | 7 | 0 | 0 | 0 | 0 | 26 | 0
12 | Cc1ccc(C)c(NC(=O)Nc2ccc(C)c(-c3ccc(C(=O)Nc4ccncc4)cc3)c2)c1 [GSK1398473] | 0 | 92.4 | 0 | 0 | 12 | 0 | 36 | 0 | 8 | 0
13 | CN(C)c1ncnc2nc[nH]c12 [SKF-31736] | 0 | 3 | 23 | 12 | 15 | 0 | 0 | 0 | 0 | 0
14 | Cc1ccc(NC(=O)c2ccc(Cl)c(Cl)c2)cc1-c1ccc(C(=O)Nc2ccncc2)cc1 [GSK1398460] | 0 | 9 | 0 | 0 | 17 | 0 | 40 | 25 | 0 | 19
15 | CC(C)c1nc(-c2cccc(NS(=O)(=O)c3c(F)cccc3F)c2)c(-c2ccnc(Nc3ccc(N4CCOCC4)nc3)n2)s1.Cl [GSK1723980] | 0 | 98.3 | 93.2 | 57 | 69 | 83 | 55 | 0 | 32 | 0
16 | COc1cccc(C2=C(Nc3cccc(O)c3)C(=O)NC2=O)c1 [SB-390771] | 4 | 0 | 0 | 0 | 29 | 0 | 51 | 0 | 3 | 19
